In ChEMBL document CHEMBL3988442, “University of Dundee, Small-Polar-MMV Screening Library” (2021):
Several values for one entry are separate records, joined by “and”; a condition that tells them apart may be missing. Equal entries are not always repeated. For some of these results: Entries with a potency or affinity are not part of this list.

Assays:
Design in all cases: scale not given: direction of the effect not stated beside the values
[1] = molecular target: Protein translocase subunit SecA (Escherichia coli (strain K12)) (UniProt P10408); experiment: Assay to Identify E. coli SecA ATPase Inhibitors; format: functional; conditions: 30 µM
Chain of Protein translocase subunit SecA (Escherichia coli (strain K12)) (P10408 whole entry): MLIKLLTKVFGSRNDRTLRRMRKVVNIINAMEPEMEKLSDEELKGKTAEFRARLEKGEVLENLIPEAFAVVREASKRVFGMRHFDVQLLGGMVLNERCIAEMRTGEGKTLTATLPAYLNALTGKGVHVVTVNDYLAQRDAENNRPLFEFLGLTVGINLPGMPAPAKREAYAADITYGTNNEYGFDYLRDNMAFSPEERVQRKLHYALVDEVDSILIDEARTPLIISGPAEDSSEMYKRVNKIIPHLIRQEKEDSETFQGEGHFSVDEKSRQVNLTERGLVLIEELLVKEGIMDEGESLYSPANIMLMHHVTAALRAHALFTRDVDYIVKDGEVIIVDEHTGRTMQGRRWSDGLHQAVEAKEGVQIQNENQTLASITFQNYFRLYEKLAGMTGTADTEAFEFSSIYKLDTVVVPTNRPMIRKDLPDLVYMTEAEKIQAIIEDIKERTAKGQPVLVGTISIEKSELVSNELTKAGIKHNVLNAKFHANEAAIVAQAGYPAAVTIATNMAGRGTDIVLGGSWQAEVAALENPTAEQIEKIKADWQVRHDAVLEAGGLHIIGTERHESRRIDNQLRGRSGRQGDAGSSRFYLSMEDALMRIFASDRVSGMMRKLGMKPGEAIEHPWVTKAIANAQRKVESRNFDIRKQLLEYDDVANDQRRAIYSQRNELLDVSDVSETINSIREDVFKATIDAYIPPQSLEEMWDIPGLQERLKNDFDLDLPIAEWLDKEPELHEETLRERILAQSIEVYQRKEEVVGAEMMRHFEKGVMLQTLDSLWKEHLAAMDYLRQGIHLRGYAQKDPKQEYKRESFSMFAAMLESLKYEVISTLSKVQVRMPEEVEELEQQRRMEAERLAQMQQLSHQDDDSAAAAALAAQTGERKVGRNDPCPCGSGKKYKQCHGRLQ

[2] = molecular target: T1, Ubiquitin-activating enzyme e1, putative (Leishmania donovani (strain BPK282A1)) (UniProt E9BSI1); experiment: Leishmania donovani Ubiquitin Activating Enzyme (LdE1); format: functional; conditions: 30 µM
T1 sequence (whole entry): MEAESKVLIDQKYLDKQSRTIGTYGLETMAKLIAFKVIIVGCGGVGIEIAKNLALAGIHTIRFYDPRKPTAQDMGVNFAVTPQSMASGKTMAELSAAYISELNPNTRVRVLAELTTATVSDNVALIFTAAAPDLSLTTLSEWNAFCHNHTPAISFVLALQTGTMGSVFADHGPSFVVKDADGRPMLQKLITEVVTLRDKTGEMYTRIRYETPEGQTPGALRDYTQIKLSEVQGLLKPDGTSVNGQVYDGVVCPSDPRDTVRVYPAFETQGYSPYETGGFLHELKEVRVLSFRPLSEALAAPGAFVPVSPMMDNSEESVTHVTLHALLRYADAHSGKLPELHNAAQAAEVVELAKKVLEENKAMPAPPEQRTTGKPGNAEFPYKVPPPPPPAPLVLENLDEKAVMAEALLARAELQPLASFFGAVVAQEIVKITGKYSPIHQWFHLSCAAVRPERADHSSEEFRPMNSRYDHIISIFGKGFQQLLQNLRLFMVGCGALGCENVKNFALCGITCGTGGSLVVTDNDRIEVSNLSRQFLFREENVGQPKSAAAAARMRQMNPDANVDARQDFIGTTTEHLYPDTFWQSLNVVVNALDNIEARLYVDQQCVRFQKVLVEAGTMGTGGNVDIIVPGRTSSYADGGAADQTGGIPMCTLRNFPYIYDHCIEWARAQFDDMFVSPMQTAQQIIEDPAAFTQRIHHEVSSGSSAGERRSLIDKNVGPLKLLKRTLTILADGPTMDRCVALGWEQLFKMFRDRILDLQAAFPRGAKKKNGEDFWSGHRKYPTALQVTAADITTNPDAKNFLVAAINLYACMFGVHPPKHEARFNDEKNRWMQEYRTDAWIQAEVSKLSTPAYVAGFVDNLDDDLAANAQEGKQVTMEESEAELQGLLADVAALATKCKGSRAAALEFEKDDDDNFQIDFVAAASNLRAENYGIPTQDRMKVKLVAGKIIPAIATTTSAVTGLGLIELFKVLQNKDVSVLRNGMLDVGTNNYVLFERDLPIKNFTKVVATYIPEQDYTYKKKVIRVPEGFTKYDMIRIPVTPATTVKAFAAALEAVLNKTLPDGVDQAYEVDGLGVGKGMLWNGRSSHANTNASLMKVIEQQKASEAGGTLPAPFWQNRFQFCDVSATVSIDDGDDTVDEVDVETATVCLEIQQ

[3] = molecular target: AMP-activated protein kinase, AMPK (Homo sapiens) (UniProt P54646+O43741+P54619+Q9UGJ0+Q9Y478+Q13131+Q9UGI9); experiment: AMP-dependent Kinase enzyme assay. An in vitro enzyme assay that detects ADP turnover that is directly proportional to AMPK activity. This uses naive AMPK that is activated during the assay with MK-8722; format: functional; conditions: 30 µM
[4] = molecular target: Sialic acid-binding Ig-like lectin 9 (Homo sapiens) (UniProt Q9Y336); experiment: Hs-Siglec9 ALPHAscreen SOP 20170721; conditions: 10 µM
Chain of Sialic acid-binding Ig-like lectin 9 (Homo sapiens) (Q9Y336 whole entry): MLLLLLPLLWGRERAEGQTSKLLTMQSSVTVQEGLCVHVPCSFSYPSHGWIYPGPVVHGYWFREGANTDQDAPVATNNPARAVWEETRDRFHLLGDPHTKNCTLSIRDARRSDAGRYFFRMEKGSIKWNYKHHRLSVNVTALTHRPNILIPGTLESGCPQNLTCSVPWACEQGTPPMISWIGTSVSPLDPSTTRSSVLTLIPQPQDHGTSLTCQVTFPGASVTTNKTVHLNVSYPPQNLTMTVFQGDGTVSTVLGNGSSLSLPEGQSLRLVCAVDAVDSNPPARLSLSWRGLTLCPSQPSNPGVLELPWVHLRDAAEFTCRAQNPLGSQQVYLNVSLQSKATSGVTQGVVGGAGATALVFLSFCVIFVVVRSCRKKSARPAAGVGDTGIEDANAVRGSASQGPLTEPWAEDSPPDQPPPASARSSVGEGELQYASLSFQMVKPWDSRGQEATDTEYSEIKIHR

[5] = test system: Trypanosoma cruzi; experiment: Trypanosoma cruzi phosphomannomutase and mannose-1-phosphate guanylyltransferase assay; format: functional; conditions: 10 µM
[6] = molecular target: T2, Arginase-2, mitochondrial (Homo sapiens) (UniProt P78540); experiment: in vitro enzyme assay to detect the production of urea directly proportional to the activity of Arginase II; format: functional; conditions: 33.3 µM; also: in the data most compounds retested in dose-response had high values
T2 sequence (whole entry): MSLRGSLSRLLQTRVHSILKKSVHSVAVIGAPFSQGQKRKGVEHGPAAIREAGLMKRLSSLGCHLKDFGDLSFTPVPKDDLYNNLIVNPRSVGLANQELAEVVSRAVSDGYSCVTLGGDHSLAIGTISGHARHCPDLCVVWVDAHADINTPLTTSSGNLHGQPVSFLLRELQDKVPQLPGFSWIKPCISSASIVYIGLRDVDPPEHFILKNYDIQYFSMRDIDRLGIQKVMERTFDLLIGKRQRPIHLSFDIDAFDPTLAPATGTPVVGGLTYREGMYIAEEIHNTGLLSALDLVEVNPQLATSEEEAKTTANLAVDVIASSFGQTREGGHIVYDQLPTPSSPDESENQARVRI

[7] = molecular target: T3, Proteasome subunit beta (Trypanosoma cruzi) (UniProt O96673); experiment: Trypanosoma cruzi proteasome chymotrypsin-like activity (TcProtChymo) assay.; also: in the data most compounds retested in dose-response had high values; format: functional; conditions: 9.37 µM
T3 sequence (whole entry): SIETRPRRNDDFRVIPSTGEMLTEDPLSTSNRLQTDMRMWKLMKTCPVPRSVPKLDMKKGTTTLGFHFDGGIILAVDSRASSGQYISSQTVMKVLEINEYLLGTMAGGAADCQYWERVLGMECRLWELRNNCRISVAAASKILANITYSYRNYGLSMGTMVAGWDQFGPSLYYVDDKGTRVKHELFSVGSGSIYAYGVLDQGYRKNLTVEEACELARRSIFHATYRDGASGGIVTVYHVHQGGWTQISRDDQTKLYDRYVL

[8] = species: Homo sapiens; experiment: To identify inhibition of the IFN signalling (Jak-Stat) pathway via expression of an eGFP reporter gene under the control of an IFN-stimulated response element (ISRE) containing MxA promoter.; format: functional; conditions: 30 µM
[9] = molecular target: T4, Tyrosyl-tRNA synthetase, putative (Trypanosoma cruzi (strain CL Brener)) (UniProt Q4DSP6); experiment: Trypanosoma cruzi tyrosyl tRNA synthetase (TcYRS) _High Tyrosine SOP; format: functional; conditions: 30 µM; also: in the data most compounds retested in dose-response had high values
T4 sequence (whole entry): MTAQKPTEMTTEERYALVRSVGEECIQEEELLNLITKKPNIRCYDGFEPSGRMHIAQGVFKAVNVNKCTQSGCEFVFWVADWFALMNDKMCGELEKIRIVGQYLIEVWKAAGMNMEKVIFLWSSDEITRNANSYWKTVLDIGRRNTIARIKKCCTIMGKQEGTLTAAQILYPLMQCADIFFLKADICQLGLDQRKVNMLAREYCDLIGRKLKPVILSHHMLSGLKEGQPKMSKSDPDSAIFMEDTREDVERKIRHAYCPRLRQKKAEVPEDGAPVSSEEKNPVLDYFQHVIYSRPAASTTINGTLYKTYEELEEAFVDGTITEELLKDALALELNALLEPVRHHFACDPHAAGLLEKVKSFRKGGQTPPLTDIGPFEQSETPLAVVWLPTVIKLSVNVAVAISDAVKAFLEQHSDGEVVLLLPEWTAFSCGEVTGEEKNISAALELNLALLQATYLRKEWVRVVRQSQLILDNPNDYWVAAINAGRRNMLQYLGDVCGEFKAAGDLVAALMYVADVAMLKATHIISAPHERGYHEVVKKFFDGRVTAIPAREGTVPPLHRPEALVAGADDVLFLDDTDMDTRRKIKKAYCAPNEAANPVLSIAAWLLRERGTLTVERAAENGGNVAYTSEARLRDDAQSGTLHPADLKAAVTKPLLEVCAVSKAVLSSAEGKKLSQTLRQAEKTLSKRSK

[10] = molecular target: T4, Tyrosyl-tRNA synthetase, putative (Trypanosoma cruzi (strain CL Brener)); experiment: Trypanosoma cruzi tyrosyl tRNA synthetase (TcYRS) SOP; format: functional; conditions: 30 µM
[11] = molecular target: Chromo domain-containing protein 1 (Saccharomyces cerevisiae (strain ATCC 204508 / S288c) (Baker's yeast)) (UniProt P32657); experiment: ScCHD-1 Enzyme Inhibition Assay; format: functional; conditions: 30 µM; also: in the data most compounds retested in dose-response had high values
Chain of Chromo domain-containing protein 1 (Saccharomyces cerevisiae (strain ATCC 204508 / S288c) (Baker's yeast)) (P32657 whole entry, the tested form may be a part): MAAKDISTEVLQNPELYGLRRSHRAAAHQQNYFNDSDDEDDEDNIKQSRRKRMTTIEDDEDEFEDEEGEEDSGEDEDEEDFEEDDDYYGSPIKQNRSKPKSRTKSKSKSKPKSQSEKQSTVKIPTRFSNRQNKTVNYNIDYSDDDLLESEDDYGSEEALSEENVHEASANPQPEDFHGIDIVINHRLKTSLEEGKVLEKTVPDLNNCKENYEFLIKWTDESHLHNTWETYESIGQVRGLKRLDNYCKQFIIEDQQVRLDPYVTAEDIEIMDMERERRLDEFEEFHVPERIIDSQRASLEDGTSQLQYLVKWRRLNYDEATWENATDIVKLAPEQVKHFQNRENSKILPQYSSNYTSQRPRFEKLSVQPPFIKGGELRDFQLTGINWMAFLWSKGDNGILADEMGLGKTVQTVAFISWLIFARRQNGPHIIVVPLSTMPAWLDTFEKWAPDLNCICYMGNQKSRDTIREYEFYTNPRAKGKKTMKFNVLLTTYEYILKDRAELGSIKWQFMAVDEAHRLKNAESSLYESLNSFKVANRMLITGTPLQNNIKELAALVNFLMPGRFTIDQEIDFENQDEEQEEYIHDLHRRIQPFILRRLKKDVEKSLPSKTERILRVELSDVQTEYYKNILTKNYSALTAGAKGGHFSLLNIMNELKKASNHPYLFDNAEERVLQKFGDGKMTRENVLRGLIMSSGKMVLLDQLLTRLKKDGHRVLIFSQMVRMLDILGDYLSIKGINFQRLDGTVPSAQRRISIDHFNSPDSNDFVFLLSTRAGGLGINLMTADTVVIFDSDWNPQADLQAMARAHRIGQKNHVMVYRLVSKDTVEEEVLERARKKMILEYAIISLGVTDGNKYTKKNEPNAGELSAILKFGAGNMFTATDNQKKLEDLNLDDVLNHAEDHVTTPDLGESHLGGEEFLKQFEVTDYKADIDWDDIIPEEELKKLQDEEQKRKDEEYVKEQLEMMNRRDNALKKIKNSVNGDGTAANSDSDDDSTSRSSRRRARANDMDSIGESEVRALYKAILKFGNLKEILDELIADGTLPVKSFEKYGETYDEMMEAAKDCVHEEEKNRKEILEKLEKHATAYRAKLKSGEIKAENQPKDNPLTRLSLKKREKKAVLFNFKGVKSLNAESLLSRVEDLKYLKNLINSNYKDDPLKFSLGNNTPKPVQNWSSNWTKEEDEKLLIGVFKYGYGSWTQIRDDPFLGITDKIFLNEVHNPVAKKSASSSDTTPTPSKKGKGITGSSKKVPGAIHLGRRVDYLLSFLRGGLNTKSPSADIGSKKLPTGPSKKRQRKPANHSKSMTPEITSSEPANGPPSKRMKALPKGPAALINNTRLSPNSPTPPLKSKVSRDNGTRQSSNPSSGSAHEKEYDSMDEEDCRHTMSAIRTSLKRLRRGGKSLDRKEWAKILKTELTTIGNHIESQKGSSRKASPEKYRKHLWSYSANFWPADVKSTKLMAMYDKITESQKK

[12] = test system: N/A; experiment: Trypanosoma cruzi proteasome luciferase counter-screen; format: functional; conditions: 9.37 µM

SMILES	Percent Effect [1] [%]	Percent Effect [2] [%]	Percent Effect [3] [%]	Percent Effect [4] [%]	Percent Effect [5] [%]	Percent Effect [6] [%]	Percent Effect [7] [%]	Percent Effect [8] [%]	Percent Effect [9] [%]	Percent Effect [10] [%]	Percent Effect [11] [%]	Percent Effect [12]
CCn1cc(NC(=O)C2CCN(CC(=O)N3CCOCC3)CC2)cn1	-3.94	10.5	-3.09	3.27	-4.01	1.8	3.98	3.5	2.46	11.1	4.1	
Cc1cc(-c2cnc(NCc3cccnc3)nc2C(C)C)on1	-6.62	2.67	40.6	-1.45	-3.74	-2.1	3.79	56.7	1.06	1.28	-1.52	
Cc1nnc(CN2CCC(N(C)Cc3nnc(C4CC4)n3C)C2)o1 (stereo not given)	-3.08	16.2	-9.74	-7.84	-6.32	-1.2	5.04	20.7	4.43	11.1	-4.72	
O=C(c1ccncc1F)N1CCc2ncnc(-c3ccncc3)c2CC1	-6.29	5.41	-2.05	-1.21	-5.38	-0.955	10.7	14	1.08	7.69	0.761	
O=C(Cc1ccccc1F)N1C[C@@H]2COC[C@]2(COc2cccnc2)C1	-2.71	8.11	2.48	0.934	-1.66	10.5	17.5	-1.09	3.24	12.8	-2.39	
c1cnn(CCNCc2nnc(C3CC3)o2)c1	-2.66	27.9	-5.53	-12.3	1.42	-2.66	9.91	11.1	7.39	24.1	-13.5	
O=C(NCc1cccnc1)C1=NN(c2ccccc2)C(=O)CN1	-0.966	18.9	8.77	14.9	0.293	26.1	15	-2.67	6.45	18.5	-8.57	
O=C(CCc1cccs1)N1CCC(N2CCNC2=O)CC1	-2.57	23.4	-4.07	-12.7	3.23	-1.05	18.5	-5.88	7.62	25.9	-19.5	
Cc1nn(C)c(C)c1C1COCCN1C(=O)c1n[nH]c2ccccc12 (stereo not given)	-1.74	18.2	2.92	-4.32	6.74	-0.712		-8.49	5.83	21.9	-7.82	17.2% and 17.5%
c1ccc(CCN2CCN(c3ccc4nncn4n3)CC2)nc1	-3.09	5.2	9.47	7.22	-4.49	3.56	3.72	21.7	2.91	7.32	-0.331	
NC(=O)C1CN(C(=O)Nc2ccccc2N2CCCCCC2)CCO1 (stereo not given)	-6.93	-48.6	-3.8	9.74	6.96	-3.88	4.31	11.3	1.98	15.8	-1.09	
Cc1cccc(-n2cc(C(=O)N3CCCC(n4ccnc4)C3)nn2)c1 (stereo not given)	-3.01	15.6	7.1	-13.5	-5.58	-3.16	14.6	21.7	1.91	11.8	-17.4	
O=C(C1=CCCC1)N1C[C@@H]2COC[C@]2(COc2cccnc2)C1	-2.49	2.7	7.33	5.37	-1.27	5.41		0.513	0	-2.56	4.29	7.45% and 8.06%
CNS(=O)(=O)Cc1ccc(CNc2cncc(-n3cccn3)n2)cc1	-1.63	18.2	3.34	6.42	5.24	0		18.8	7.77	24.4	-12.2	16.1% and 14.8%
O=C(c1ccsc1)N1CCCC(c2cc(C(F)(F)F)[nH]n2)C1 (stereo not given)	-8.76	5.26	10.2	-0.389	-4.39	0.719	-2.12	24.2	0.493	3.7	7.08	
Cc1nc(CN2CCCN(CC(=O)Nc3cccnc3)CC2)no1	-3.59	18.2	4.53	-8.79	-0.294	4.84		23.7	5.71	9.41	-14	15.2% and 14.2%
O=C(NCc1cncc2c1CCN(Cc1cccs1)C2)C1CC1	1.73	8	3.65	-13.1	-9.65	9.56	21.2	5.35	5.32	6.41	0.102	
O=C1CC[C@H]2[C@H](CCN2C(=O)C2CCCO2)N1CCN1CCCC1 (stereo not given in full)	1.49	1.33	6.35	-1.83	0.393	-3.7	10.7	-5.66	2.12	0	-4.01	
COCCN1CCC2(CCN(Cc3nccs3)CC2)C1=O	-1.23	-2.67	-1.24	5.18	-5.79	-11.7	2.91	-7.71	6.25	2.5	0.122	
O=C(N1CCOCC1)N1CCc2ncnc(NC3CC3)c2CC1	-0.799	0	6.99	-5.96	-7.81	6.67	19.2	19.9	0.99	6.1	0.83	
